Test results from PubChem BioAssay (NCI).
The panel holds about 83,000 compounds, 20% with a hit somewhere; the sample as a whole holds those more often.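 A percent growth of 40 corresponds to 60% growth inhibition; 0 means no net growth; -100 means all cells died. Active threshold: below 10.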 Values without a mark were called inactive. Calls of active or inactive are those of the source.

Each molecule was assayed on HCT-15 colon (assay: NCI-60 one-dose screen, 48 h (100 = growth as untreated, 0 = no growth, -100 = all killed)). Details: 10 µM unless noted.
Molecule COC(=O)[C@@H]1CCCN1C(=O)[C@H]1CCCN1C(=O)[C@@H](Cc1c[nH]c2ccccc12)NC(=S)Nc1cc(C(F)(F)F)cc(C(F)(F)F)c1 has a growth of 43.5%.
Cc1ccc(F)cc1NC(=O)c1cc(Cl)ccc1Nc1ccccc1 showed a growth of 38.4%.
Molecule CC1=C(C(=O)OCC2CCN(C(=O)OC(C)(C)C)CC2)[C@@H](c2cccc(C#N)c2)C2=C(CC(C)(C)CC2=O)N1 has a growth of 19.5%.
CCCCCCc1cc2cc(-c3csc(/C=C/c4ccccc4)n3)c(=O)oc2cc1O gave a growth of 18.9%.
Molecule COc1ccc(Br)c(/C=C2\SC(=Nc3ccc(O)cc3)NC2=O)c1 has a growth of 79.3%.
In the case of COc1ccc(Cn2c(Br)c3c(c2Br)-c2nc(N)sc2CC3)cc1, the growth is reported as 29.9%.
Work on COC(=O)c1cc2c(n1Cc1ccccc1)-c1oncc1CCC2 yielded a growth of 40.9%.
With CCOC(=O)c1sc(-c2ccc(OS(=O)(=O)c3ccccc3[N+](=O)[O-])c(C=O)c2)nc1C the growth was 6.3% (active).
Clc1ncccc1Nc1ccc2nnc(-c3ccncc3)n2n1 gave a growth of 87.1%.
With O=C1NC(=O)C(=Cc2cn(Cc3cn(Cc4ccc(Cl)cc4Cl)nn3)c3ccccc23)C(=O)N1 the growth was 90.4%.
For CCCCCCn1c(=N)n(CC(O)COc2cccc(C)c2)c2ccccc21 (centres undefined), the growth was -18.8% (active).
O=C(Nc1ncc(Cc2cccc(C(F)(F)F)c2)s1)C1COc2ccccc2O1 (centres undefined) was tested, and the growth was 72%.
With CN1C(=O)N(C)C2C1NN=c1s/c(=C\c3ccc([N+](=O)[O-])cc3)c(=O)n12 (centres undefined) the growth was 37.6%.
In the case of O=C(c1nc2ccccc2[nH]1)C1C(c2ccc(F)cc2)C2CC3CCCCC3N2[C@@]12C(=O)Nc1ccc(Cl)cc12 (some centres undefined), the growth is reported as 28%.
With COc1ccc(/C=C/C(=O)c2ccc3cc(OC)c(OC)cc3c2)cc1OC the growth was 27.5%.
With O=c1oc2ccc(F)cc2c(=O)n1-c1ccc(Br)cc1F the growth was 2.89% (active).
With COc1cc(/C=C2\CN(S(=O)(=O)c3ccccc3)C/C(=C\c3cc(CN4CCCC4)c(O)c(OC)c3)C2=O)cc(CN2CCCC2)c1O the growth was 50.3%.
CC(C)C[C@H](C(=O)N[C@@H](C)C(N)=O)N1CC=CCN(O)S1(=O)=O was tested, and the growth was 102% [5 µM].
With CN(C)CCCNCc1ccc(-c2ccc(F)c(Cl)c2)o1 the growth was 1.01% (active).
Work on O=c1oc2ccc(-c3ccc(F)cc3F)cc2c(=O)n1-c1cccc(C(F)(F)F)c1 yielded a growth of 13%.
For O=C(N=Nc1c(O)[nH]c2ccccc12)c1oc2ccccc2c1CN1CCN(c2ccccc2)CC1, the growth was -8.29% (active).
For O=C(Nc1ccc(Br)cc1F)c1cc(F)ccc1O, the growth was 2.25% (active).
For COc1cc(NC(=O)CCSc2nc3ccccc3c(=O)n2Cc2ccccc2)cc(OC)c1OC, the growth was 92.5%.
In the case of O=C(Nc1ccc(I)cc1F)c1cc(F)ccc1O, the growth is reported as 0.237% (active).
In the case of COc1nccc2cc3c(=O)n4c(cc5ccccc54)c(=O)n3c12, the growth is reported as 91.4%.
O=C(COc1cc(O)c2c(=O)cc(-c3ccccc3)oc2c1)Nc1ccccc1 showed a growth of 96%.
With O=c1oc2ccc(-c3ccc(F)cc3F)cc2c(=O)n1-c1ccc(Cl)c(C(F)(F)F)c1 the growth was 15.8%.
CCN1CCN(c2cc(C)c3cc(NC(=O)c4ccc(OC)c(OC)c4)ccc3n2)CC1 showed a growth of 30.3%.
In the case of COc1ccc(Cn2c(Br)c3c(c2-c2cc(OC)c(OC)c(OC)c2)CCc2sc(NC(C)=O)nc2-3)cc1, the growth is reported as 51.9%.
For COc1ccccc1C(=O)O/N=C(\N)Cc1cccc2ccccc12, the growth was 75.7%.
In the case of O=C(Nc1ccc(Cl)cc1F)c1cc(I)ccc1O, the growth is reported as 25.4%.
For O=C(O)CCC(=O)c1ccc(C2CCCCCC2)cc1, the growth was 105%.
Work on CCCCOCc1cc(CN2CCN(C)CC2)c(O)c2ncccc12 yielded a growth of 25.6%.
Work on COC(=O)/C(CCC=C(C)C)=C1\[C@@H](OC(C)=O)C[C@@]2(C)[C@H]1C[C@@H](O)[C@H]1[C@@]3(C)CC[C@H](NCc4ccccc4)[C@@H](C)[C@@H]3CC[C@@]12C yielded a growth of 31%.
O=C(NC1C(O)OC(CO)C(O)C1O)NS(=O)(=O)c1ccc(Cl)cc1 (centres undefined) showed a growth of 102%.
With O=C(Nc1ccc(Br)cc1F)c1cc(Cl)ccc1O the growth was 2.29% (active).
CCOC(=O)c1c(C=O)nc2ccccc2c1/C=C/c1ccc(Cl)cc1 gave a growth of 89.6%.
With COc1cccc2cc(N(C)c3nc(C)nc4ccsc34)ccc12 the growth was 0.625% (active).
In the case of COc1cc(/C=C/C(=O)c2c(C)nc3ccccc3c2/C=C/c2ccccc2)cc(OC)c1OC, the growth is reported as -6.23% (active).
